Reference: PMC5700166
Substitutions are numbered along the chain they refer to.

Experiments:
Assay in all cases: protein-binding microarray (PBM); PBM: ~300 nM protein, 6 mM HEPES pH 7.8, 80 mM KCl, 0.5 mM EDTA, 0.5 mM EGTA, 6% glycerol, 35 ng/ul poly-dIdC, 1% milk, 1 h, room temperature; Ap Aiptasia and Nv Nematostella (sea anemones) / Co Capsaspora / Aq Amphimedon (sponge) / Dm Drosophila / Hu human; RHD is the Rel homology domain; high values mean tight binding
Conditions in all cases: dsDNA, one strand shown
GST-Ap-NF-kB RHD = molecular target: T1, GST-Ap-NF-kB RHD (Exaiptasia pallida (Aiptasia), UniProt A0A913YAJ5 2-422)
T1 sequence: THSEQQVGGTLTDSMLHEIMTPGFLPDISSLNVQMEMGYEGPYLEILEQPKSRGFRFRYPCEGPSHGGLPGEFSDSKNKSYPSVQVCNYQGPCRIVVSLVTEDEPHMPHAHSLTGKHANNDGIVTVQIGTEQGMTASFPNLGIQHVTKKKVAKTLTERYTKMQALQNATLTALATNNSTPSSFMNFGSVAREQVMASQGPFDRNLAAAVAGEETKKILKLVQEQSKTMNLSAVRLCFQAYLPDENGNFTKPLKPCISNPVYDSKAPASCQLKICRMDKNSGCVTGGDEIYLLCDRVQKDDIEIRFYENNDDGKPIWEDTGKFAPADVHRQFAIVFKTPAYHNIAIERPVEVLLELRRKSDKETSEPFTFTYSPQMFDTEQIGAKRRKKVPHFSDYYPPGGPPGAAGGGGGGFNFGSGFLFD

[1] = molecular target: T2, GST-Nv-NF-kB (Cys allele) (Nematostella vectensis, UniProt E5G601 2-411)
T2 sequence: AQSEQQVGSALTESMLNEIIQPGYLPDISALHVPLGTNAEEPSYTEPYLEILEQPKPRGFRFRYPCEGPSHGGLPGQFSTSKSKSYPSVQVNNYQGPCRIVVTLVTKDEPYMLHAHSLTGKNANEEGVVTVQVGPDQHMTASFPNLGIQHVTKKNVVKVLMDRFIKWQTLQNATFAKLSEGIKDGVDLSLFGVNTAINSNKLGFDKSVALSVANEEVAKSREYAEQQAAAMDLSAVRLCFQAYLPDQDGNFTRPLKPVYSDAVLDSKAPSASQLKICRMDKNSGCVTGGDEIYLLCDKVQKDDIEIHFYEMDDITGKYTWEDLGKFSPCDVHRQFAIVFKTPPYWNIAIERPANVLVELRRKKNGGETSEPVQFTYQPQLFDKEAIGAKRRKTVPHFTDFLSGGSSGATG

[2] = molecular target: T3, GST-Nv-NF-kB (Ser allele) (Nematostella vectensis, UniProt A7UNT2 2-411)
T3 sequence: T2 sequence with Q21R, C66S, S207N, E215Q, V217A, E225K, A268E, D399E

GST-Co-NF-kB = molecular target: T4, GST-Co-NF-kB (Capsaspora owczarzaki, UniProt F1ARL5 200-546)
T4 sequence: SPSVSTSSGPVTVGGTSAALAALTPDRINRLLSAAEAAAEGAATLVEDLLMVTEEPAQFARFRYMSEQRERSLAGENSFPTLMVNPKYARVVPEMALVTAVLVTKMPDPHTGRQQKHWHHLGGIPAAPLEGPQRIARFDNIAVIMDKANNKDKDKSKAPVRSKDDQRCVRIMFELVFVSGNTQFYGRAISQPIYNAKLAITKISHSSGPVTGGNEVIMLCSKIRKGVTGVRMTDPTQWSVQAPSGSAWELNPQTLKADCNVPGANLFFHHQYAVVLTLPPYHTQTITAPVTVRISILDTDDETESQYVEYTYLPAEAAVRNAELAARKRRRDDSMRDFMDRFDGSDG

GST-Dm-Relish = molecular target: T5, GST-Dm-Relish (Drosophila melanogaster, UniProt Q94527 99-473)
T5 sequence: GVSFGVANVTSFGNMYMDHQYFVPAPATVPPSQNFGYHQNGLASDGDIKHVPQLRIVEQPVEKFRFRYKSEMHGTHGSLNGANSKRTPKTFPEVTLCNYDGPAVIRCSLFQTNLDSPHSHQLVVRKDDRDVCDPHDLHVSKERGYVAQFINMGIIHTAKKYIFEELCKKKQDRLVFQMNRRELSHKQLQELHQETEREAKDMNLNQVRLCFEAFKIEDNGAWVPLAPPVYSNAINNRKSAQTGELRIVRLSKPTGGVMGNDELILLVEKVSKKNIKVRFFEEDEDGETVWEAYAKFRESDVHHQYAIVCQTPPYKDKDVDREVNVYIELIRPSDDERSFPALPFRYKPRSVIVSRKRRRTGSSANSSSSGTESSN

GST-Aq-NF-kB = molecular target: T6, GST-Aq-NF-kB (Amphimedon queenslandica, UniProt A9Y5G7 2-389)
T6 sequence: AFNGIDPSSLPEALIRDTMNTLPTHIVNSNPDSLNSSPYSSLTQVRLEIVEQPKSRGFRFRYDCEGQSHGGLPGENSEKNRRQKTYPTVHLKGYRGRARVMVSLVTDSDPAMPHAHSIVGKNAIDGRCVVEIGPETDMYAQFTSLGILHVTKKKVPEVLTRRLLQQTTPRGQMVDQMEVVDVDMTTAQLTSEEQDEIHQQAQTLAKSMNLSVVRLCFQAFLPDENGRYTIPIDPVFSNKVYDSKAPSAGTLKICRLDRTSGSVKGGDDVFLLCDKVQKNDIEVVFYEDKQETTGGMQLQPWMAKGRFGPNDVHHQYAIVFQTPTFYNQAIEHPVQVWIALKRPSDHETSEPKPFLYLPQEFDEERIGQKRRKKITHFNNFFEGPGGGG

GST-Hu-p50 = GST-Hu-p50 (Homo sapiens, UniProt P19838 7-356)
Chain of GST-Hu-p50 (P19838 7-356): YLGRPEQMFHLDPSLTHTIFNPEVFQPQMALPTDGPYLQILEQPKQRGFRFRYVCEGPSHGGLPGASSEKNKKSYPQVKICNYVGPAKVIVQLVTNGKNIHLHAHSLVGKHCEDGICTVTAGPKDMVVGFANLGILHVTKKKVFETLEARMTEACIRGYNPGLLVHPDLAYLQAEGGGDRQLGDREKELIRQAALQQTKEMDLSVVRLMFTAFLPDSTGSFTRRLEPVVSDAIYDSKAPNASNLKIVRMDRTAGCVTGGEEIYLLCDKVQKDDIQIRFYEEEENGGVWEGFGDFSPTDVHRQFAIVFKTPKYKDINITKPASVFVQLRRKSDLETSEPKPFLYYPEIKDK

| Sequence | binding signal (GST-Ap-NF-kB RHD) | binding signal [1] | binding signal [2] | binding signal (GST-Co-NF-kB) | binding signal (GST-Dm-Relish) | binding signal (GST-Aq-NF-kB) | binding signal (GST-Hu-p50) |
| --- | --- | --- | --- | --- | --- | --- | --- |
| CCGATTAACATCATAAACCCCCATGATGTTAATCGGGTCTTGATTCGCTTGACGCTGCTG | 5.78 z-score | 4.95 z-score | 5.67 z-score | 2.59 z-score | 7.12 z-score | 4.77 z-score | 6.3 z-score |
| CCGATTAACATCAAAAAATCCCGTGATGTTAATCGGGTCTTGATTCGCTTGACGCTGCTG | 5.57 z-score | 6.22 z-score | 5.2 z-score | 2.99 z-score | 8.31 z-score | 6.71 z-score | 4.97 z-score |
| CCGATTAACATCAGGGGGTCCACTGATGTTAATCGGGTCTTGATTCGCTTGACGCTGCTG | 4.33 z-score | 2.44 z-score | 2.96 z-score | 1.99 z-score | 7.96 z-score | 4.83 z-score | 3.28 z-score |
| CCGATTAACATCAAGTCCCCCCCTGATGTTAATCGGGTCTTGATTCGCTTGACGCTGCTG | 6.57 z-score | 4.81 z-score | 5.16 z-score | 6.94 z-score | 5.61 z-score | 5.07 z-score | 4.23 z-score |
| CCGATTAACATCATATGGGAAAATGATGTTAATCGGGTCTTGATTCGCTTGACGCTGCTG | 1.55 z-score | 3.76 z-score | 4.82 z-score | 3.09 z-score | 1.12 z-score | 2.17 z-score | 2.72 z-score |
| CCGATTAACATCAGAAATTTCCCTGATGTTAATCGGGTCTTGATTCGCTTGACGCTGCTG | 5.84 z-score | 8.58 z-score | 8.13 z-score | 5.21 z-score | 4.81 z-score | 7.73 z-score | 5.92 z-score |
| CCGATTAACATCAAAGTATCCCCTGATGTTAATCGGGTCTTGATTCGCTTGACGCTGCTG | 6.1 z-score | 5.64 z-score | 7.21 z-score | 5.48 z-score | 3.47 z-score | 4.4 z-score | 4.64 z-score |
| CCGATTAACATCAGAAAGCCCCCTGATGTTAATCGGGTCTTGATTCGCTTGACGCTGCTG | 6.56 z-score | 7.59 z-score | 5.42 z-score | 2.16 z-score | 7.39 z-score | 6.98 z-score | 6.29 z-score |
| CCGATTAACATCAGGGACTCCCCTGATGTTAATCGGGTCTTGATTCGCTTGACGCTGCTG | 11.3 z-score | 9.16 z-score | 7.65 z-score | 4.68 z-score | 10.3 z-score | 9.57 z-score | 6.03 z-score |
| CCGATTAACATCAAATTATCCCCTGATGTTAATCGGGTCTTGATTCGCTTGACGCTGCTG | 6.03 z-score | 6.6 z-score | 8.6 z-score | 6.1 z-score | 3.57 z-score | 5.25 z-score | 5.28 z-score |
| CCGATTAACATCAGGGAGTTTTATGATGTTAATCGGGTCTTGATTCGCTTGACGCTGCTG | 5.33 z-score | 7.35 z-score | 6.78 z-score | 2.72 z-score | 5.65 z-score | 6.93 z-score | 5.8 z-score |
| CCGATTAACATCACGGGGATTTCTGATGTTAATCGGGTCTTGATTCGCTTGACGCTGCTG | 9.25 z-score | 9.87 z-score | 10.8 z-score | 5.27 z-score | 9.88 z-score | 7.52 z-score | 7.58 z-score |
| CCGATTAACATCAAGGGGGAAATTGATGTTAATCGGGTCTTGATTCGCTTGACGCTGCTG | 7.69 z-score | 8.6 z-score | 10.5 z-score | 8.86 z-score | 5.87 z-score | 7.06 z-score | 7.51 z-score |
| CCGATTAACATCAATTTTCCCCGTGATGTTAATCGGGTCTTGATTCGCTTGACGCTGCTG | 6.99 z-score | 8.12 z-score | 10.2 z-score | 11 z-score | 4.87 z-score | 6.2 z-score | 5.95 z-score |
| CCGATTAACATCAATCTTCCCCCTGATGTTAATCGGGTCTTGATTCGCTTGACGCTGCTG | 5.77 z-score | 6.99 z-score | 7.73 z-score | 9.37 z-score | 4.07 z-score | 6.23 z-score | 6.3 z-score |
| CCGATTAACATCAGGGAAAATTATGATGTTAATCGGGTCTTGATTCGCTTGACGCTGCTG | 5.47 z-score | 7.77 z-score | 8.46 z-score | 6.45 z-score | 2.28 z-score | 6.77 z-score | 5.34 z-score |
| CCGATTAACATCAAATAAACCCCTGATGTTAATCGGGTCTTGATTCGCTTGACGCTGCTG | 4.74 z-score | 5.11 z-score | 4.3 z-score | 2.32 z-score | 6.13 z-score | 5.4 z-score | 4.96 z-score |
| CCGATTAACATCAGGGGAATCAATGATGTTAATCGGGTCTTGATTCGCTTGACGCTGCTG | 5.46 z-score | 6.47 z-score | 8.04 z-score | 5.78 z-score | 5.48 z-score | 4.26 z-score | 4.98 z-score |
| CCGATTAACATCAATTTTTCCCGTGATGTTAATCGGGTCTTGATTCGCTTGACGCTGCTG | 3.39 z-score | 4.95 z-score | 6.62 z-score | 6.5 z-score | 2.16 z-score | 4.56 z-score | 3.66 z-score |
| CCGATTAACATCACCGGGAATTCTGATGTTAATCGGGTCTTGATTCGCTTGACGCTGCTG | 4.62 z-score | 5.1 z-score | 4.74 z-score | 5.5 z-score | 4.57 z-score | 4.34 z-score | 4.01 z-score |
| CCGATTAACATCAAAAAGTCCCTTGATGTTAATCGGGTCTTGATTCGCTTGACGCTGCTG | 7.48 z-score | 10.3 z-score | 9.76 z-score | 1.63 z-score | 8.86 z-score | 8.25 z-score | 6.97 z-score |
| CCGATTAACATCAGAATCTCCCCTGATGTTAATCGGGTCTTGATTCGCTTGACGCTGCTG | 7.81 z-score | 6.42 z-score | 6.73 z-score | 6.25 z-score | 3.02 z-score | 5.81 z-score | 5.32 z-score |
| CCGATTAACATCAGAAGTTCCCCTGATGTTAATCGGGTCTTGATTCGCTTGACGCTGCTG | 7.97 z-score | 8.26 z-score | 8.1 z-score | 7.36 z-score | 8 z-score | 7.04 z-score | 5.84 z-score |
